# According to PubChem BioAssay (NCI):
# About 83,000 compounds went through this panel and 20% of them were active in at least one assay; those are over-represented in the sample as a whole.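 Testing used 96-well plates and a 48-hour single-concentration exposure. Example: -40 means 40% of the starting cells died.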 A number with no mark means an inactive call. Active and inactive are the calls of the source. How the source made its calls: active means growth percent below 10; inactive means the rest.
# How the values were obtained:
# Assay in all cases: NCI-60 one-dose screen, 48 h (100 = growth as untreated, 0 = no growth, -100 = all killed)
# Details in all cases: 10 µM unless noted
# [1] = system: HCT-15 colon
# [2] = system: HT29 colon
# [3] = system: SNB-75 CNS
# [4] = system: SNB-19 CNS
# [5] = system: U251 CNS
# [6] = system: PC-3 prostate
# [7] = system: SK-MEL-5 melanoma
# [8] = system: UACC-62 melanoma
# [9] = system: SK-MEL-28 melanoma
# [10] = system: LOX IMVI melanoma
SMILES,growth [1],growth [2],growth [3],growth [4],growth [5],growth [6],growth [7] [%],growth [8],growth [9],growth [10]
C=C(C)[C@@H]1CC[C@]2(CO)CC[C@]3(C)[C@H](CC[C@@H]4[C@@]5(C)C=C(C#N)C(=O)C(C)(C)[C@@H]5CC[C@]43C)[C@@H]12,3.8% (active),8.33% (active),52.1%,18.5%,9.63% (active),6.8% (active),12,-33% (active),20.9%,
O=c1[nH]c(NCc2nnnn2-c2ccc(Br)cc2)nc2sc3c(c12)CCCC3,98%,95.5%,93.2%,96.1%,83.8%,84.4%,,87.1%,112%,95.8%
CC(C)c1ccc(NC(=O)Cc2ccc(Nc3ncnc4cc(-c5cnn(CCN(C)C)c5)ccc34)cc2)cc1,-53.1% [30 µM] (active),-45.4% [30 µM] (active),-82.6% [30 µM] (active),-86.1% [30 µM] (active),-65.7% [30 µM] (active),-78.1% [30 µM] (active),,-89.1% [30 µM] (active),-82.2% [30 µM] (active),-65.1% [30 µM] (active)
CCCCOc1nc2ccc(Cl)cc2cc1/C=C/C(=O)/C=C1/CC(c2cc3cc(Cl)ccc3nc2OCCCC)Nc2ccccc2N1 (configuration not stated),94.1%,101%,86.2%,99.1%,96.4%,91.6%,,89.1%,105%,94.4%
CC(C)OCCCNCC(=O)Nc1ccc(S(=O)(=O)c2ccc(NC(=O)CNCCCOC(C)C)cc2)cc1,120%,27.4%,85.5%,103%,85.6%,87%,,107%,99.9%,78.7%
COc1cccc(/C=C2\COc3ccc(O)cc3C2=O)c1OC,45.4%,19.2%,86.5%,67.4%,54.3%,56.2%,,71%,,-19.7% (active)
COc1ccc(C2CC(c3ccccc3)=NN2c2nc(C)c(C(C)=O)s2)cc1 (configuration not stated),98.7%,102%,90.2%,99.3%,100%,97%,,91.5%,112%,94.6%
CCO/C=N/C1=C(C#N)C(c2ccc(OC)cc2)c2c(c3ccccc3n(C)c2=O)O1 (configuration not stated),103%,104%,78.1%,101%,103%,98.4%,,98.7%,110%,99.1%
COc1ccc(Oc2nc(Nc3ccc(N4CCOCC4)nc3)ncc2NC(=O)c2cc(OC)cc(OC)c2)cc1,52.9%,77.8%,70.6%,80.6%,84.2%,67.9%,70.9,69.3%,79.8%,
CC(=O)Nc1ccc2c(c1)Cc1c(F)cccc1-2,108%,111%,73.7%,107%,107%,88.4%,,98.9%,117%,103%
COc1cc(C(=O)/C=C/c2c(-c3ccc(F)cc3)nc3ncccn23)cc(OC)c1OC,43.5%,38.2%,59.2%,88.2%,48.2%,47%,,52.2%,49.2%,36.4%
CC(=O)Nc1ccc(-c2cc3c(NCc4ccc(F)cc4)ncnc3s2)cc1,88.8%,102%,70.1%,57.8%,77.6%,81%,,73%,93.5%,82.4%
COc1ccc(/C=C2\COc3ccc(O)cc3C2=O)cc1OC,71.3%,19.9%,91.3%,59.5%,40.8%,64.3%,,77.1%,97.3%,11.6%
C=C1C(=O)O[C@H]2[C@H]1CC/C(COC(=O)/C=C\C(=O)NCc1ccc(Cn3c(=O)sn(-c4ccc(OC)cc4)c3=O)cc1)=C\CC[C@@]1(C)O[C@@H]21,-58.1% (active),-22.9% (active),-57.8% (active),7.17% (active),-60.3% (active),-58% (active),,-99.6% (active),-92% (active),-88.6% (active)
Cc1cc(NS(=O)(=O)c2ccccc2)c(OS(=O)(=O)c2ccccc2)cc1C,102%,111%,89.5%,98.1%,99.8%,89.7%,,94%,112%,99.3%
COc1ccc(/C(C)=C(\c2ccc(Cl)cc2)c2ccc(OCCN3CCCCCC3)cc2)cc1F,-23.9% (active),10%,75.6%,65.9%,39.8%,41%,,48.2%,26%,-47% (active)
C=C1C(=O)O[C@H]2[C@H]1CC/C(COC(=O)/C=C\C(=O)NCc1ccc(Cn3c(=O)sn(-c4ccc(Cl)cc4)c3=O)cc1)=C\CC[C@@]1(C)O[C@@H]21,-33.8% (active),-28.3% (active),-83.5% (active),-8.33% (active),-78.3% (active),-64.1% (active),,-97.6% (active),-93.5% (active),-84.9% (active)
CCN(CC)CCOc1ccc(/C(=C(\C)c2ccc(F)c(OC)c2)c2ccc(Cl)cc2)cc1,2.58% (active),9.08% (active),31.9%,8.37% (active),3.13% (active),14.8%,,-44.8% (active),-64.6% (active),-94.1% (active)
C=CCO[C@H]1CO[C@H]2[C@@H]1OC[C@@H]2Oc1ccc(Nc2ccnc(Nc3ccc(O[C@H]4CO[C@H]5[C@@H]4OC[C@@H]5OCC=C)c(Cl)c3)n2)cc1Cl,-78.5% (active),-5.18% (active),0.0674% (active),-90.3% (active),-59.5% (active),14%,,-92.2% (active),-80.3% (active),-95% (active)
Cc1ccc(S(=O)(=O)NN/C(N)=N\S(=O)(=O)c2cc(C)c(Cl)cc2SCc2ccccc2)cc1,109%,107%,68.3%,86.9%,83.9%,71.6%,,84.3%,94.3%,92%
COc1cc(C2CC(c3ccc(Nc4nc(Nc5ccc(F)cc5)nc(Nc5ccc(Cl)cc5)n4)cc3)=NN2C(C)=O)cc(OC)c1OC (configuration not stated),65.7%,46.3%,54.7%,74.5%,62.6%,32.6%,,62%,88.7%,82.8%
CCCCCCNC(=O)c1cc(NCc2cc(O)ccc2O)ccc1O,34.6%,91%,45.7%,99.7%,67.3%,42.6%,,56.3%,101%,67.7%
Cc1[nH]c(-c2nc3ccccc3[nH]2)c(C)c1C(=O)NNc1ccc(Cl)cc1,94.1%,104%,87.1%,87.1%,103%,85.6%,,90.2%,99.6%,93.6%
CC1(C)N=C(N)N=C(N)N1c1ccc(Cl)c(Cl)c1,30.6%,36.2%,71.2%,40.3%,30.1%,38.3%,,27.4%,78.6%,18.8%
N#Cc1c(NC(=O)c2cccc(C(F)(F)F)c2)sc2c1CCC(=O)C2,-39.4% (active),2.24% (active),-50.5% (active),12.3%,0.284% (active),-42% (active),,-51.1% (active),-42.5% (active),-12.7% (active)
C=C1C(=O)O[C@H]2[C@H]1CC/C(COC(=O)/C=C\C(=O)NCc1ccc(Cn3c(=O)sn(-c4ccc(C#N)cc4)c3=O)cc1)=C\CC[C@@]1(C)O[C@@H]21,-33.9% (active),-13.2% (active),-82.2% (active),-65% (active),-66.4% (active),-62.4% (active),,-99.4% (active),-96.2% (active),-86.8% (active)
O=C(O)c1ccccc1C(=O)Nc1ccc(Cl)cc1,98.5%,104%,95.8%,102%,89.9%,96.6%,,48.8%,96.7%,63.8%
